# Mito fusion yeast: blocks mitochondrial division or promotes mitochondrial fusion | S. cerevisiae fusion-defective mutant growth rescue, CellTiterGlo 48 h | Potency, µM (titrated, usually from 46.1 µM), hits mostly activators | 0.23% of 320,000 active | AID 485298; also: nearly all actives have a fitted effect of over 45% in size
#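 Yeast fusion mutant, YPEG (non-fermentable carbon), compound, 48 h at 37C non-permissive; CellTiterGlo added, 10 min RT, luminescence read. Rescued growth = division inhibition.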
# Abeta rescue: A-beta toxicity reversal in yeast; AID 1347071; Potency, µM (highest dose often 46.1 µM), actives largely listed as activators; 0.063% of 410,000 active; yeast expressing A-beta42, growth rescue, OD600, 48 h; response scale: 0% DMSO, 100% iron-clioquinol control; also: nearly all actives have a fitted effect of over 55% in size
#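 Yeast A-beta toxicity model in growth medium with pinned compounds, 48 h at 30 C; growth read as absorbance at 600 nm. Normalized to FeCl3/clioquinol equimolar mix (positive) and DMSO (negative).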
# aSyn yeast inh: inhibitors of alpha-synuclein toxicity in yeast | Potency, µM (top dose mostly 46.1 µM), most hits filed as activators | 0.14% of 370,000 active | Yeast expressing alpha-synuclein, growth rescue, BacTiter-Glo, 24 h; also: nearly all actives have a fitted effect of over 65% in size
#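 Screening used galactose-induced yeast with toxic alpha-synuclein levels, exposed to compound for 24 hr at 30 deg C. Cell growth, read with BacTiter-Glo luminescence, gave the measured signal.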
# FUS suppressor: suppressors of FUS proteinopathy in yeast; S. cerevisiae FUS-expressing, growth rescue, OD600, 24 h; Potency, µM (series often up to 76.6 µM), most hits filed as activators; 0.24% of 390,000 active; also: nearly all actives have a fitted effect of over 55% in size
#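 Cultures pregrown in 2.5% raffinose medium are shifted to minimal medium containing 2% galactose to express toxic FUS. Compounds are tested at several concentrations. After 24hr at 30C, growth is quantified at 600 nm absorbance.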
# TDP-43 yeast inh: rescues yeast growth from TDP-43 toxicity | Potency, µM (titrated, usually from 46.1 µM), usual class: activators | 1.8% of 410,000 active | TDP-43 expressing yeast growth rescue, BacTiter-Glo, 24 h; also: nearly all actives have a fitted effect of over 50% in size
#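 Yeast expressing TDP-43 (pregrown in raffinose, seeded at OD600=0.02 in galactose medium) exposed to compounds 24 hr at 30 deg C. Growth read by BacTiter-Glo luminescence; rescue of toxicity appears as increased signal.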
# Hits are given with their value; – = inactive; ? = inconclusive; · = no result shown; [ ] = another dose, or the depositor's remark. In the library only some 2.2% were active in any assay of this set; here they are far more common. Calls follow the shape of the dose curve; as a rule, active = well fitted curve in the direction sought with a large enough effect; inconclusive = small, poorly fitted or top-dose-only effect, or another doubt; inactive = no such curve, though single readings can be large; an effect the other way counts as inactive or inconclusive.
SMILES,Mito fusion yeast,Abeta rescue,aSyn yeast inh,FUS suppressor,TDP-43 yeast inh
COC(=O)c1sccc1-c1ccc(C(=O)Nc2ccccc2)o1,–,–,–,–,13µM
Cc1ccc(Cn2c(C(CO)Nc3nc(-c4ccc(F)cc4)cs3)nc3ccccc32)cc1 (stereo not given),·,?,–,?,–
Cc1[nH]c(=S)c(C#N)c(-c2ccco2)c1C(=O)N(C)C,–,–,–,–,–
S=c1[nH]nc(-c2cc3c(s2)-c2ccccc2CC3)o1,–,–,–,–,14µM
COc1cccc(C2=NO[C@@H]3C(=O)N(c4ccc5c(c4)OCCO5)C(=O)[C@H]23)c1OC,–,–,–,–,–
COc1ccc(NC(=O)c2sccc2-n2cccc2)cc1,–,–,–,–,13µM
Cc1cc(C)cc(NC(=O)N2CCN(C)c3ncccc32)c1,·,–,·,–,–
CC(=O)N1CCn2c3ccc(C)cc3c3cccc1c32,–,–,–,–,14µM
NC(=O)c1ccc(-c2ccc(Br)cc2)o1,–,–,–,–,12.6µM
COc1cccc(C(O)c2nc(-c3ccc(F)c(Cl)c3)cs2)c1 (stereo not given),·,–,?,–,?
N#CC(=C(\N)Sc1ccccc1N)/C(C#N)=C(/N)Sc1ccccc1N,18.4µM,·,–,·,·
Cc1ccc(C(=O)CCNc2ccc(F)c(Cl)c2)o1,–,–,–,–,10µM
Cc1nn(Cc2ccc(Cl)c(Cl)c2)c(C)c1NC(=O)c1cc(-c2ccco2)on1,–,?,–,?,–
CCc1cccc(NC(=O)C2CCCN(c3cnccn3)C2)c1 (stereo not given),–,·,–,–,?
COc1cccc(C(O)c2nc(-c3cncnc3)cs2)c1 (stereo not given),·,–,–,–,–
O=C(Nc1ccccc1Cl)C1C(c2ccccc2)C1(Cl)Cl (stereo not given),–,–,–,–,13µM
Cc1nc(-c2ccc(S(=O)(=O)Nc3cc(Cl)ccc3C)cc2)co1,·,–,?,–,22µM
CCOc1ccc(C(=O)O/N=C(\N)c2ccccn2)cc1,–,–,–,–,13µM
Cc1ccc(CNC(=O)C2(C)CCN2C(=O)Cc2ccc(-c3ccccc3)cc2)cc1 (stereo not given),·,–,?,–,35µM
CCOC(=O)C1CCN(CC(C)(C)NS(=O)(=O)c2ccc(C)cc2)CC1,3.5µM,–,–,–,–
O=C(Nc1ccc(Cl)cc1)c1cc2c(cc1O)[nH]c1ccccc12,–,–,–,–,3.98µM
Fc1ccccc1-n1ncc2c1ncn1nc(Cc3ccccc3)nc21,·,–,·,–,10µM
CCOC(=O)c1c(NC(=O)CSc2nc3ccccc3c(=O)n2-c2ccccc2)sc(C(C)=O)c1C,–,–,–,–,–
COc1ccc(CC2CCN(c3ncnc4sccc34)CC2)cc1,·,·,·,–,·
Cc1nnc(SCC(=O)Nc2cc(-c3cc(C)c(C)cc3C)nn2-c2ccccc2)s1,?,–,–,25µM,?
SMILES,Mito fusion yeast,Abeta rescue,aSyn yeast inh,FUS suppressor,TDP-43 yeast inh
CC(OP(=O)(O)C(NC(=O)[C@H](Cc1ccc(O)cc1)NC(=O)OC(C)(C)C)C(C)C)C(=O)O (stereo not given in full),·,·,·,–,·
CC(C)CN(C)c1ccc(/C=C2\C=Cc3ccccc32)cc1,·,·,–,·,·
O=C(CSc1nc(O)cc(=O)n1-c1ccccc1)Nc1ccc(Br)cn1,–,–,–,28µM,·
COC(=O)C1CN(Cc2ccc(F)cc2)CCS(=O)(=O)N1Cc1ccc(OC)cc1 (stereo not given),·,·,·,–,·
Cc1cccc(NC(=O)c2c(C)oc3ncn(CC(C)C)c(=O)c23)n1,·,–,·,–,–
COc1ccccc1NC(=O)CSc1nnc(-c2ccco2)o1,–,–,–,–,–
COc1ccc(OC)c(NC2c3ncccc3C(=O)N2Cc2ccco2)c1 (stereo not given),–,–,–,35µM,–
Cc1ccccc1CSCc1ccc(C(=O)NCCc2ccccc2)o1,·,–,–,–,35µM
CCC(C)NC(=O)c1ccc2c(c1)N(Cc1cccc(Cl)c1)C(=O)c1ccccc1S2=O (stereo not given),–,–,·,?,–
CCC(=O)N1c2ccccc2CC1C(=O)NCCc1ccccc1OC (stereo not given),·,–,·,–,–
COc1cc(SC)ccc1C(=O)NCCOc1ccc(Cl)cc1,?,–,–,·,17.8µM
